# From PubChem BioAssay (Tox21)
# “And” between values parts separate entries of the source, which are not always exact repeats. Equal values may be shown once. Results filed as inconclusive are left out. Entries that show only a call come without a potency. Some structures have more than one record in an assay (separate samples or runs), and their calls can disagree. The source made the active and inactive calls. Unless noted, the call rests on the fitted dose curve; in most records, active means well fitted curve in the direction sought with a large enough effect in the repeat runs; inconclusive means weak or mixed curves; inactive means no such curve, though single readings can be large; an effect the other way counts as inactive or inconclusive. Starred links: 1 amine or outer side, 2 acyl side, 3 side chain; linkers in the order of their positions; H or OH if unused. Positions of bridges follow the written chain, without caps; N, C: chain ends. Non-standard residues stand in square brackets, D forms with d. Residues, ends and D or L forms follow the SMILES beside them. Chains are numbered I, II in the order given. Actinocin(9to1) = Cc1c2oc3c(C)ccc(C(=O)[*:1])c3nc-2c(C(=O)[*:2])c(N)c1=O; NMeV = CN[C@H](C(=O)O)C(C)C; Sar = CNCC(=O)O
# Legend:
# [1] = qHTS assay to identify small molecule antagonists of the estrogen related receptor (ERR) signaling pathway from Tox21 library - cell viability counter screen (AID 1224834); further: nearly all actives have a fitted effect of over 30% in size; further: potency means the concentration at half of the fitted maximal effect
# Procedure, shortened: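 After 17.5 h of compound exposure at 37 C, ERR cells are incubated with CellTiter-Fluor for 30 min and fluorescence intensity serves as the viability measure.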
# [2] = target: Luciferin 4-monooxygenase (Photinus pyralis) (UniProt P08659); test: qHTS assay to identify small molecule inhibitors of firefly luciferase (AID 1224835); further: nearly all actives have a fitted effect of over 25% in size; further: potency means the concentration at half of the fitted maximal effect
# Chain of Luciferin 4-monooxygenase (Photinus pyralis) (P08659 whole entry, looked up): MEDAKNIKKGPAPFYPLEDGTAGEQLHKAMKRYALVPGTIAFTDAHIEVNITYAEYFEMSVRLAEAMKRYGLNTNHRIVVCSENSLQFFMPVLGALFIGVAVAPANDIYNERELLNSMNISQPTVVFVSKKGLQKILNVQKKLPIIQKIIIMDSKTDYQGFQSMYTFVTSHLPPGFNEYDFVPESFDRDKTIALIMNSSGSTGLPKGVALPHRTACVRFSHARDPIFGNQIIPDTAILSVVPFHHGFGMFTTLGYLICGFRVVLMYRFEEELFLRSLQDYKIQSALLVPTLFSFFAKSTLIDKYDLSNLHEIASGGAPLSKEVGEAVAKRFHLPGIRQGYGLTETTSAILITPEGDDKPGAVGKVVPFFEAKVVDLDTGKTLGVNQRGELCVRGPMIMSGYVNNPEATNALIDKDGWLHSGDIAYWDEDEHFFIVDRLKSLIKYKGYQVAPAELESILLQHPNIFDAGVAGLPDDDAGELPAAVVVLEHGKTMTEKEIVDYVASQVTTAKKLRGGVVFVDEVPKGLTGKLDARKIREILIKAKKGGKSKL
# Procedure, shortened: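 Quantitative HTS format; KM concentrations of both substrates. Purified P. pyralis FLuc activity quantified from luminescence images.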
# [3] = qHTS assay to identify small molecule agonists of the constitutive androstane receptor (CAR) signaling pathway - cell viability counter screen (AID 1224836); further: nearly all actives have a fitted effect of over 45% in size; further: potency means the concentration at half of the fitted maximal effect
# Procedure, shortened: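 Cells were seeded and incubated 4 hrs. Compounds were added across 15 concentrations together with PK11195 at 0.75 uM final. Plates were incubated 23 hrs at 37 C. CellTiter-Fluor was added and fluorescence measured.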
# [4] = qHTS assay to identify small molecule antagonists of the constitutive androstane receptor (CAR) signaling pathway - cell viability counter screen (AID 1224837); further: nearly all actives have a fitted effect of over 45% in size; further: potency means the concentration at half of the fitted maximal effect
# Procedure, shortened: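 Counter screen run in HepG2-CYP2B6-hCAR cells: 4 hr settle, compound titration (15 concentrations) with 50 nM CITCO, 23 hr at 37 C/5% CO2, CellTiter-Fluor fluorescence.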
# [5] = target: Nuclear receptor subfamily 1 group I member 3 (Homo sapiens) (UniProt Q14994); test: qHTS assay to identify small molecule antagonists of the constitutive androstane receptor (CAR) signaling pathway (AID 1224838);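 further: HepG2 cells stably expressing hCAR with CYP2B6 luciferase reporter stimulated by CITCO; nearly all actives have a fitted effect of over 40% in size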; further: potency means the concentration at half of the fitted maximal effect
# Chain of Nuclear receptor subfamily 1 group I member 3 (Homo sapiens) (Q14994 whole entry, looked up): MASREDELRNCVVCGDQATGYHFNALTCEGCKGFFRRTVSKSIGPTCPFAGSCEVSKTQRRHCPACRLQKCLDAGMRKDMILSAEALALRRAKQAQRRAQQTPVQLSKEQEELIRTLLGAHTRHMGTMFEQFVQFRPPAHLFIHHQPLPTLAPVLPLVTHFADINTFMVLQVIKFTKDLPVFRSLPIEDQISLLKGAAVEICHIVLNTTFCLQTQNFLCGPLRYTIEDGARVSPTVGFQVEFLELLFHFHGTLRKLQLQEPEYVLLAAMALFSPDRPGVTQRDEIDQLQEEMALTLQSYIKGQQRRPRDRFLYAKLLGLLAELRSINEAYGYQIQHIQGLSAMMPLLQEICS
# Procedure, shortened: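 Cell line: HepG2 double-stable for hCAR and CYP2B6-2.2kb reporter. Agonist: CITCO, 50 nM final. Compounds: 15 concentrations, 24 h, 37 C. Detection: ONE-Glo luminescence.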
# [6] = target: Nuclear receptor subfamily 1 group I member 3 (Homo sapiens) (UniProt Q14994); test: qHTS assay to identify small molecule agonists of the constitutive androstane receptor (CAR) signaling pathway (AID 1224839); further: nearly all actives have a fitted effect of over 15% in size; further: potency means the concentration at half of the fitted maximal effect
# Procedure, shortened: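 Cells were plated and incubated 4 hrs, then dosed with compounds at 15 concentrations. PK11195 was added to 0.75 uM final. After 24 hrs at 37 C, luciferase luminescence was measured.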
# [7] = qHTS assay to identify small molecule antagonists of the estrogen related receptor signaling pathway with the pleiotropic PPARgamma coactivator (PGC) from Tox21 10K library - cell viability counter screen (AID 1224840; active means well fitted cell-killing curve with a large enough effect in the repeat runs, not every such curve was filed as active; further: nearly all actives have a fitted effect of over 40% in size)
# Procedure, shortened: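 Following seeding of 2,000 PGC/ERR cells/well and 6 hours' incubation, test compounds were delivered in DMSO. The plates then sat 17.5 hours at 37 C before a fluorogenic live-cell protease reagent (CellTiter-Fluor) was read after 30 min.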
# [8] = qHTS assay to identify small molecule antagonists of the estrogen related receptor signaling pathway with the pleiotropic PPARgamma coactivator (PGC) from Tox21 10K library (AID 1224841; call rule not given here; further: actives are mostly falling curves and most rising ones were filed inactive; nearly all actives have a fitted effect of over 50% in size; further: potency means the concentration at half of the fitted maximal effect)
# Procedure, shortened: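 qHTS antagonist format: PGC/ERR cells, 2k/well, compound in DMSO by pin transfer after 6 h attachment, 18 h treatment at 37 C, One-Glo luminescence read at 30 min.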
# [9] = qHTS assay to identify small molecule agonists of the estrogen related receptor signaling pathway with the pleiotropic PPARgamma coactivator (PGC) from Tox21 10K library (AID 1224842); further: nearly all actives have a fitted effect of over 15% in size
# Procedure, shortened: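 PGC/ERR reporter cells (NTP line) were seeded 2,000 per well, rested 6 h at 37 C/5% CO2, then pin-dosed with compounds in DMSO for 18 h at 37 C; luciferase read by One-Glo luminescence after 30 min at room temperature.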
# [10] = target: Thyrotropin receptor (Homo sapiens) (UniProt P16473); test: qHTS assay to identify small molecule agonists of the thyroid stimulating hormone receptor (TSHR) signaling pathway (AID 1224843; calls by dose curve; further: nearly all actives have a fitted effect of over 45% in size; further: potency means the concentration at half of the fitted maximal effect)
# Chain of Thyrotropin receptor (Homo sapiens) (P16473 whole entry, looked up): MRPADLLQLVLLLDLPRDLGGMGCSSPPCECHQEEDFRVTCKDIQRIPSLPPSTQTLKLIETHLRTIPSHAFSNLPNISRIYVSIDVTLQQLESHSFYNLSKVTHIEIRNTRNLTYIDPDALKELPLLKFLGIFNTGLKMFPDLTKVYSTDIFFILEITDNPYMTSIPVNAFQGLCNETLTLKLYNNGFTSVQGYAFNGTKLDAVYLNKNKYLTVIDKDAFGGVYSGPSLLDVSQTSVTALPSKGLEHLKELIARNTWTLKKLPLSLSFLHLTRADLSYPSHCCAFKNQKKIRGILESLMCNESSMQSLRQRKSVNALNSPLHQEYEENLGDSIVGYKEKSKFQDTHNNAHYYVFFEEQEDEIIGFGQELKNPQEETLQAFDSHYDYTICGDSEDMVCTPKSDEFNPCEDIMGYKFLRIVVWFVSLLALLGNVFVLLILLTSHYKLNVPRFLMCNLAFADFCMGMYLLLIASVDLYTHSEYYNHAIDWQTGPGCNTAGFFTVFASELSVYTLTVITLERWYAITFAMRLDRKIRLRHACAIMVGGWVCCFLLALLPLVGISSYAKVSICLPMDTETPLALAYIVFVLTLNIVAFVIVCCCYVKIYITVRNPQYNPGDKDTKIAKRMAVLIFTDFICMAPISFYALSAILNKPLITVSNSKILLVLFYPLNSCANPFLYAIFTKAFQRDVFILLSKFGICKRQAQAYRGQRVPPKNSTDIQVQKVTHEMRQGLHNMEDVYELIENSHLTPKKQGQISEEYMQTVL
# Procedure, shortened: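 Cell line HEK293 with TSHR; density 800/well. Exposure 30 min RT. Readout HTRF cAMP (cAMP-d2/anti-cAMP-cryptate), 1 h RT before reading.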
Structure (SMILES),Potency [1],Potency [2],Potency [3],Potency [4],Potency [5],Potency [6],Potency [7],Potency [8],Potency [9],Potency [10]
CC1=C(C=O)C(C)(C)CC=C1,inactive,inactive,inactive,inactive,inactive,inactive,inactive,inactive,inactive,inactive
OCC(CO)N[C@H]1C[C@](O)(CO)[C@@H](O)[C@H](O)[C@H]1O,inactive,inactive,inactive,inactive,inactive,inactive,inactive,inactive,–,inactive
COc1ccc(COC(C)=O)cc1,inactive,inactive,inactive,inactive,inactive,inactive,inactive,inactive,inactive,inactive
"Cc1c2oc3c(C)ccc(C(=O)N[C@@H]4C(=O)N[C@H](C(C)C)C(=O)N5CCC[C@H]5C(=O)N(C)CC(=O)N(C)[C@@H](C(C)C)C(=O)O[C@@H]4C)c3nc-2c(C(=O)N[C@@H]2C(=O)N[C@H](C(C)C)C(=O)N3CCC[C@H]3C(=O)N(C)CC(=O)N(C)[C@@H](C(C)C)C(=O)O[C@@H]2C)c(N)c1=O (I: T[dV]P[Sar][NMeV] / II: T[dV]P[Sar][NMeV]; ester I:1-I:C, II:1-II:C; linker I:N-II:N via Actinocin(9to1))",7.48 µM (active) and 188 nM (active),inactive,13.3 nM (active),7.5 nM (active) and 33.5 nM (active),1 nM (active),inactive,–,–,–,–
Cc1ccnc2c1NC(=O)c1cccnc1N2C1CC1,inactive,inactive,inactive,inactive,inactive,inactive,–,–,–,inactive
CCCCCCC(O)CCCCCCCCCCC(=O)O (configuration not stated),inactive,inactive,inactive,inactive,inactive,inactive,inactive,inactive,inactive,inactive
CC(C)(c1ccccc1)c1ccc(Nc2ccc(C(C)(C)c3ccccc3)cc2)cc1,inactive,inactive,inactive,inactive,inactive,inactive,inactive,inactive,–,inactive
CC(C)CCOCc1ccccc1,inactive,inactive,inactive,inactive,inactive,inactive,inactive,inactive,inactive,inactive
CC(C)(C)c1ccc(O)c(C(C)(C)C)c1,48.4 µM (active) and 61.1 µM (active),inactive,inactive,inactive,inactive,inactive,–,54.3 µM (active) and inactive,inactive,–
CCOC(=O)C(C)C(C)=O (configuration not stated),inactive,inactive,inactive,inactive,inactive,inactive,inactive,inactive,–,inactive
Nc1nc2ccccc2[nH]1,inactive,inactive,inactive,inactive,inactive,inactive,inactive,–,–,inactive
BrC1CCC(Br)C(Br)CCC(Br)C(Br)CCC1Br (configuration not stated),48.4 µM (active),inactive,inactive,inactive,21.6 µM (active) and 25.9 µM (active),inactive,–,30.5 µM (active),–,–
CC(C)C(=O)c1c(C(C)C)nn2ccccc12,inactive,inactive,inactive,inactive,inactive,23.7 µM (active),inactive,inactive,inactive,–
CCn1cc(C(=O)O)c(=O)c2cc(F)c(N3CCNC(C)C3)c(F)c21 (configuration not stated),inactive,inactive,inactive,inactive,inactive,inactive,inactive,inactive,–,inactive
O=C(O)CCc1ccccc1,inactive,inactive,inactive,inactive,inactive,inactive,inactive,inactive,–,inactive
C/C=C/c1ccc(OCC)c(O)c1,inactive,31.7 µM (active) and 35.6 µM (active),inactive,inactive,inactive,inactive,inactive,–,–,inactive
CCN1CCCC1CNC(=O)c1cc(S(=O)(=O)CC)c(N)cc1OC (configuration not stated),inactive,inactive,inactive,inactive,inactive,inactive,–,inactive,–,inactive
CCN(CC)C(=S)SSC(=S)N(CC)CC,243 nM (active) and 88.4 nM (active) and 335 nM (active),8.94 µM (active) and 6.48 µM (active) and 8.71 µM (active),273 nM (active) and 157 nM (active) and 422 nM (active),273 nM (active) and 249 nM (active) and 211 nM (active),273 nM (active) and 78.8 nM (active) and 298 nM (active),inactive,–,243 nM (active) and 366 nM (active),inactive,–
Cc1cccc2n[nH]nc12,inactive,inactive,inactive,inactive,inactive,inactive,–,inactive,inactive,inactive
c1cnc2cc3c(cc2n1)C1CNCC3C1,inactive,inactive,inactive,inactive,inactive,inactive,–,inactive,inactive,–
O=C1NCC2(CCN(CCc3ccccc3)CC2)O1,inactive,inactive,inactive,inactive,inactive,inactive,inactive,–,–,inactive
CC(=O)OCCOCCOCCOC(C)=O,inactive,inactive,inactive,inactive,inactive,inactive,inactive,–,–,6.77 µM (active) and inactive

Structure (SMILES),Potency [1],Potency [2],Potency [3],Potency [4],Potency [5],Potency [6],Potency [7],Potency [8],Potency [9],Potency [10]
O=Cc1ccc(Cl)cc1,inactive,inactive,inactive,inactive,inactive,inactive,inactive,inactive,inactive,inactive
[Cl][In]([Cl])[Cl],inactive,36.6 µM (active) and 39.9 µM (active),inactive,inactive,inactive,inactive,inactive,–,–,–
Cc1cccc([N+](=O)[O-])c1C(=O)O,inactive,inactive,inactive,inactive,inactive,inactive,–,inactive,–,inactive
O=Nc1ccc(Nc2ccccc2)cc1,19.4 µM (active) and 24.3 µM (active),35.8 µM (active) and 39.9 µM (active),inactive,inactive,inactive,–,–,–,–,–
CO[Si](OC)(OC)c1ccccc1,inactive,inactive,inactive,inactive,inactive,inactive,inactive,inactive,–,inactive
Cc1cccc(O)c1C,inactive,inactive,inactive,inactive,inactive,inactive,inactive,inactive,–,inactive
CCCCOCCOC(=O)c1ccccc1C(=O)OCCOCCCC,inactive,inactive,inactive,inactive,inactive,inactive,inactive,16.9 µM (active) and inactive,inactive,inactive
CCCCN(CCO)CCCC,inactive,inactive,inactive,inactive,inactive,inactive,–,inactive,–,inactive
COC(=O)c1cccc(C(=O)OC)c1,inactive,inactive,inactive,inactive,inactive,inactive,inactive,–,–,–
N[C@@H]1CONC1=O,inactive,inactive,inactive,inactive,inactive,inactive,inactive,inactive,–,inactive
CC(C)(O)CCC(C)(C)O,inactive,inactive,inactive,inactive,inactive,inactive,–,inactive,–,inactive
COC(c1ccccc1)(c1ccccc1)[C@H](Oc1nc(C)cc(C)n1)C(=O)O,inactive,inactive,inactive,inactive,inactive,inactive,inactive,inactive,inactive,inactive
CC(=O)N[C@@H](CS)C(=O)O,inactive,inactive,inactive,inactive,inactive,inactive,inactive,–,–,inactive
O=C(O)Cn1cnnn1,inactive,inactive,inactive,inactive,inactive,inactive,inactive,inactive,inactive,inactive
NC(N)=NC(=O)Cc1c(Cl)cccc1Cl,inactive,inactive,inactive,inactive,inactive,inactive,inactive,inactive,–,inactive
CC(C)(C)c1cc(C(C)(C)C)c(O)c(C(C)(C)C)c1,inactive,inactive,inactive,inactive,–,12.2 µM (active),–,–,–,inactive
CC1COC(=O)O1 (configuration not stated),inactive,inactive,inactive,inactive,inactive,–,–,inactive,–,inactive
Cc1occc(=O)c1OC(=O)C(C)C,inactive,inactive,inactive,inactive,inactive,–,–,inactive,–,inactive
C=CS(=O)(=O)O,inactive,inactive,inactive,inactive,inactive,–,inactive,inactive,–,inactive
CC(C)(C)c1ccccc1,inactive,inactive,inactive,inactive,inactive,–,inactive,inactive,–,inactive
Cc1scc2c1N(C(=O)CN1CCN(C)CC1)c1ccccc1NC2=O,inactive,inactive,inactive,inactive,–,–,inactive,–,–,inactive
Oc1c(Cl)cc(Cl)c(Cl)c1Cc1c(O)c(Cl)cc(Cl)c1Cl,13.6 µM (active) and 13.7 µM (active) and 8.41 µM (active),inactive,7670 nM (active),9.44 µM (active),10.8 µM (active) and 10.9 µM (active) and 9.44 µM (active),–,–,–,–,15.3 µM (active) and inactive
